Laboratory results reported in PubChem BioAssay (NCATS).
Where “and” joins values, the source holds several entries; their conditions need not be identical. Equal entries are not always repeated. Records with an inconclusive call do not appear. A call without a number means that no potency is given here. Calls of active or inactive are those of the source. Unless noted, calls come from the whole dose curve; as a rule, active = well fitted curve in the direction sought with a large enough effect; inconclusive = small, poorly fitted or top-dose-only effect, or another doubt; inactive = no such curve, though single readings can be large; an effect the other way counts as inactive or inconclusive.

Key:
[1] = test system: Zika virus NS2B-NS3 protease; assay: Primary screen GU AMC qHTS for Zika virus inhibitors (AID 1347154); note: nearly all actives have a fitted effect of over 70% in size; note: potency is the fitted concentration of half-maximal effect
Summary of the method: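 Unlinked Zika NS2B hydrophilic domain/NS3 protease domain noncovalent complex (25 nM final) in 10 mM Tris-HCl pH 8.0, 0.01% Tween 20, with AMC peptide substrate. Fluorescence (ex 340, em 450 nm) change over 15 min, room temperature; percent inhibition fitted to 4-parameter Hill equation.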

[2] = Primary qHTS for small molecule stabilizers of the endoplasmic reticulum resident proteome: Secreted ER Calcium Modulated Protein (SERCaMP) assay (AID 1508630)
Summary of the method: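 The SH-SY5Y reporter protocol was run at 3 concentrations up to 38.3 uM (primary) or 11 concentrations (follow-up): 16 h compound, 100 nM thapsigargin for 4 h, then extracellular luciferase luminescence.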

[3] = AP1 Signaling Pathway (AID 357; active = well fitted curve in either direction with a large enough effect, not every such curve was filed as active;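 note: ME-180 reporter cells stimulated with EGF at its EC50 level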); settings: ME-180 AP-1-bla reporter, EGF-induced, beta-lactamase ratio, 5 h
Summary of the method: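 AP-1-bla ME-180 cells, Opti-MEM + 0.5% dialyzed FBS, plated overnight 37 °C. Cpd titration + EC50 EGF, 5 h 37 °C. CCF4 2.5 h RT; ex 405, em 460/530 ratio → %activity, AC50.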

[4] = NFAT Signaling Pathway (AID 444; active = well fitted curve in either direction with a large enough effect, not every such curve was filed as active;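 note: carbachol stimulus at about its EC50 of 1 µM final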); settings: Jurkat NFAT-bla M1, carbachol, beta-lactamase ratio, 5 h
Summary of the method: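 Jurkat cells carrying an NFAT-driven β-lactamase reporter and co-transfected muscarinic M1 receptor were treated with compound plus carbachol (1 uM final, an EC50 level) for 5 h at 37 °C. CCF4 loading followed for 1 h at RT; 460/530 nm ratio gave %activity.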

[5] = Stat Signaling Pathway (AID 446; active = well fitted curve in either direction with a large enough effect, not every such curve was filed as active;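 note: ME-180 cervical cancer cells given 40 pM IL-6 alongside compound; SIE-controlled beta-lactamase reporter measured as 460/530 nm FRET emission ratio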); settings: ME-180 (cervical carcinoma) SIE beta-lactamase reporter, IL-6 stimulated, 5 h
Summary of the method: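 Overnight-plated ME-180 cells bearing a STAT Inducible Element beta-lactamase reporter; 5 h co-exposure to compound and 40 pM IL-6; values normalized to 300 pM IL-6 and 125 nM JAK inhibitor controls.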

[6] = molecular target: Glucocorticoid receptor (Homo sapiens) (UniProt P04150); assay: GR-GFP Redistribution (AID 450;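 active = compounds whose dose series gives a full or clear partial fitted curve of increased nuclear translocation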; note: potency is the fitted concentration of half-maximal effect); settings: U2OS GR-GFP nuclear translocation, laser cytometry, 2 h
Chain of Glucocorticoid receptor (Homo sapiens) (P04150 whole entry, looked up, the tested form may be a part): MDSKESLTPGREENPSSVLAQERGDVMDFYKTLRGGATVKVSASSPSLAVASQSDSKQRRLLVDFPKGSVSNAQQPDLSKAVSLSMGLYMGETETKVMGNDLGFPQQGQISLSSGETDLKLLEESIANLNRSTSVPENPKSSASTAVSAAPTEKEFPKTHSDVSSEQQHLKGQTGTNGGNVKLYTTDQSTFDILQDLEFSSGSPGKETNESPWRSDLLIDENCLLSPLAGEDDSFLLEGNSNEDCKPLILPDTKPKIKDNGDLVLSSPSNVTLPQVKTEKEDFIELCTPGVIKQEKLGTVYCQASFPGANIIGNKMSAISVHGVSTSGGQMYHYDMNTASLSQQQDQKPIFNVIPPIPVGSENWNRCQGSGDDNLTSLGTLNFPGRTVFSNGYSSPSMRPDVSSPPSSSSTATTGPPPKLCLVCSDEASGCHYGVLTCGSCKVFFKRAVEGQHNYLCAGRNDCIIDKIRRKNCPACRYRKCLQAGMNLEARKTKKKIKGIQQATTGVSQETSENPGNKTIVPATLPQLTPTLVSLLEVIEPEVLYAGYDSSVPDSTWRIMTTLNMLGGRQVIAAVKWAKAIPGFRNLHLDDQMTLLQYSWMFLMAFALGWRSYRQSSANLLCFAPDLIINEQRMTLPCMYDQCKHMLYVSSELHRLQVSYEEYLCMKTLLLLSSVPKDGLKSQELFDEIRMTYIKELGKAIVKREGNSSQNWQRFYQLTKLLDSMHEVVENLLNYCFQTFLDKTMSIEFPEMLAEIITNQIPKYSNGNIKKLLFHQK

[7] = molecular target: Glucocorticoid receptor (Homo sapiens) (UniProt P04150); assay: GR-EFC Redistribution (AID 451; calls by dose curve; note: potency is the fitted concentration of half-maximal effect); settings: CHO-K1 GR-EFC translocation, beta-gal luminescence, 2 h
Summary of the method: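 CHO-K1 cells stably expressing nuclear-localized β-gal enzyme acceptor and GR fused C-terminally to the enzyme donor fragment; ligand-driven nuclear translocation restores β-gal by complementation. Compounds titrated up to 46 uM final, 2 h at 37 °C; luminescence read.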

[8] = molecular target: Mitogen-activated protein kinase 10 (Mus musculus) (UniProt Q61831); assay: JNK3 AlphaScreen Assay (AID 530; active = well fitted curve in either direction with a large enough effect, not every such curve was filed as active;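 note: kinase came from lysate of stimulated human HepG2 cells; signal reports phosphorylation of biotinylated GST-cJun 1-79 at Ser73 with 10 µM ATP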)
Summary of the method: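 Phosphorylation of biotinylated GST-cJun(1-79) at Ser73 is measured by AlphaScreen proximity luminescence. Enzyme is JNK3 in HepG2 lysates activated with interleukin-1beta and tumor necrosis factor alpha; ATP is 10 uM final.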

[9] = molecular target: 3',5'-cyclic-AMP phosphodiesterase 4B (Homo sapiens) (UniProt Q07343); assay: qHTS Assay for Inhibitors of PDE-IV (AID 607; active = well fitted activation curve with a large enough effect in the main read-out, with a control signal flat, not every such curve was filed as active)
Summary of the method: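 Live HEK293 cells with a modified cyclic nucleotide-gated (CNG) channel report intracellular cAMP via membrane-potential dye fluorescence (ex 535/em 590 nm). Endogenous PDE-IV was targeted. Compounds were tested at up to 22.9 uM final; RO 20-1724 100 uM served as control.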

[10] = qHTS Assay for Lipid Storage Modulators (AID 1519; calls by dose curve); settings: Drosophila S3 cells, BODIPY lipid droplet/cell ratio, laser cytometry, cells loaded with oleic acid
Summary of the method: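 Cells seeded at 5,000 per well were treated with compounds over a concentration series and loaded with oleic acid (400 uM, as added). Lipid droplet fluorescence (488 nm excitation, 500-530 nm channel) was read by laser-scanning cytometry and normalized to 20 uM Triacsin C.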

[11] = molecular target: Ubiquitin carboxyl-terminal hydrolase 1 (Homo sapiens) (UniProt O94782); assay: Inhibitors of USP1/UAF1: Pilot qHTS (AID 504865);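 note: rhodamine fluorescence freed from ubiquitin-rhodamine substrate followed over time; top concentration of the series differs between compounds; nearly all actives have a fitted effect of over 35% in size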
Chain of Ubiquitin carboxyl-terminal hydrolase 1 (Homo sapiens) (O94782 whole entry, looked up): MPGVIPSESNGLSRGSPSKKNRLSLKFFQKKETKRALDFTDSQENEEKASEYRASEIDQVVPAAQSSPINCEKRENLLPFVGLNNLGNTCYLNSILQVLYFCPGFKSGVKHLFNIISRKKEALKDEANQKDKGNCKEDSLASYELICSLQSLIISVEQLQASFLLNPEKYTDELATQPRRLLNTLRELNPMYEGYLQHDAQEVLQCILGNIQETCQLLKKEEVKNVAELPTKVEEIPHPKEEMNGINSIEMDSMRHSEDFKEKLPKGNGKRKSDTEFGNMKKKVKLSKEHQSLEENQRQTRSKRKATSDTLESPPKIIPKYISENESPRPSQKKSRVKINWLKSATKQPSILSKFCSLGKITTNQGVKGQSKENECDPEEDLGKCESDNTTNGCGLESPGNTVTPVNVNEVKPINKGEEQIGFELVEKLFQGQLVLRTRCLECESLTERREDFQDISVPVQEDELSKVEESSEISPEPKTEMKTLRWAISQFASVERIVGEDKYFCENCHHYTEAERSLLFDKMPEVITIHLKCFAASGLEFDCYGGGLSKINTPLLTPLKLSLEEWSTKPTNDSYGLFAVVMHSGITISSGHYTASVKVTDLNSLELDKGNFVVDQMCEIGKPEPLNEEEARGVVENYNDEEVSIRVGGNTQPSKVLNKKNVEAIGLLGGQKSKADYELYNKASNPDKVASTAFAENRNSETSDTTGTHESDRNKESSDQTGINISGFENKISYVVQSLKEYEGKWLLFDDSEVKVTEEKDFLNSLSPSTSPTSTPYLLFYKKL
Summary of the method: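 In 50mM HEPES pH 7.8 containing 0.5mM EDTA, 1mM TCEP, 0.1 mg/ml BSA and 0.01% Tween-20, 1nM USP1/UAF1 is exposed to compound for 15 min, then Ub-Rho (150nM final) is added and fluorescence is read over time.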

[12] = molecular target: DNA dC->dU-editing enzyme APOBEC-3G (Homo sapiens) (UniProt Q9HC16); assay: qHTS for inhibitors of Vif-A3G interactions: Validation (AID 588379)
Chain of DNA dC->dU-editing enzyme APOBEC-3G (Homo sapiens) (Q9HC16 whole entry, looked up): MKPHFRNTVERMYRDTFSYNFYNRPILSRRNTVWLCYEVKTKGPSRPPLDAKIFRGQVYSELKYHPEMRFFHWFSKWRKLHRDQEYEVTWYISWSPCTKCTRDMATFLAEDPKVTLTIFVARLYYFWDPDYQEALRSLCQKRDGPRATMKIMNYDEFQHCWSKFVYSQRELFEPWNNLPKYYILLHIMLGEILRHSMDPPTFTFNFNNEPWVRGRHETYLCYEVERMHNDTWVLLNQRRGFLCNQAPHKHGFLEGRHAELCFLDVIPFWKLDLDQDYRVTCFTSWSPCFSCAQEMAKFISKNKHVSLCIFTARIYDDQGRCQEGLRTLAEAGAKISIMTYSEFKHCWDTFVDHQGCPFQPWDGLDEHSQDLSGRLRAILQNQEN
Summary of the method: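 Yellow fluorescence (Ex 488, Em 500-530) of Vif-coexpressing HeLa A3G-eYFP cells, scanned by Acumen cytometer, reports blocked A3G degradation. Cells plated at 700/well overnight at 37 deg C before compound addition, then a further overnight compound incubation at 37 deg C.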

[13] = molecular target: Rap guanine nucleotide exchange factor 3 (Homo sapiens) (UniProt O95398); assay: Confirmatory qHTS for antagonist of cAMP-regulated guanine nucleotide exchange factor 3 (EPAC1) (AID 1645880); note: nearly all actives have a fitted effect of over 55% in size
Chain of Rap guanine nucleotide exchange factor 3 (Homo sapiens) (O95398 whole entry, looked up): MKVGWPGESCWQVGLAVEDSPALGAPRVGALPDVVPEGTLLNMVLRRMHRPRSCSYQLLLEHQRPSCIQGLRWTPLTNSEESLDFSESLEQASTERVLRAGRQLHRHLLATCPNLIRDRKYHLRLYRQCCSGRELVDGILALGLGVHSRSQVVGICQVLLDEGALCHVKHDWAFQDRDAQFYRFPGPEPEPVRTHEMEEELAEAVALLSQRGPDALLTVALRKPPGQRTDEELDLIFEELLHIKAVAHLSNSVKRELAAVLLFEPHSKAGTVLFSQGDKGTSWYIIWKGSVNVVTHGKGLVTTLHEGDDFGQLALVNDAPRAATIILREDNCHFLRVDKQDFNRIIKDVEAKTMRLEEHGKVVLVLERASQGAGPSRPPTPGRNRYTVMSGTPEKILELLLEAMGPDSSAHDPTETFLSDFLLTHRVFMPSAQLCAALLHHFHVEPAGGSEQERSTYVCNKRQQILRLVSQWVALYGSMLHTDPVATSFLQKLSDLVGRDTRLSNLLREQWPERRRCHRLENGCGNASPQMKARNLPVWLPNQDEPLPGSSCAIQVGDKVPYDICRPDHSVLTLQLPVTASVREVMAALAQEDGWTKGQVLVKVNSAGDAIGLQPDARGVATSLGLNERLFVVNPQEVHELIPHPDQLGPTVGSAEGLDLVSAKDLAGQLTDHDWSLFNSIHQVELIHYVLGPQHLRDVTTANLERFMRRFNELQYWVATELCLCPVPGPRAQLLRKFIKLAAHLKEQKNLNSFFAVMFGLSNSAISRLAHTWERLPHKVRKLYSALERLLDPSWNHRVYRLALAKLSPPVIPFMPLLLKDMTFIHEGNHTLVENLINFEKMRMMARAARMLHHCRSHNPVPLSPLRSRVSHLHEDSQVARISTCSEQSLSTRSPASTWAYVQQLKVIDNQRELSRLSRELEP
Summary of the method: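 Released BODIPY-GDP fluoresces less than Rap1-bound BODIPY-GDP; the signal is followed at 480/540 nm at 5-min intervals over 30 min, after 5 min at room temperature. Reactions contain 100 nM EPAC1, 250 nM RAP1B-BODIPY-GDP and 50 uM GDP; results are normalized to ATA and DMSO.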

[14] = molecular target: Rap guanine nucleotide exchange factor 3 (Homo sapiens) (UniProt O95398); assay: Confirmatory qHTS for agonist of cAMP-regulated guanine nucleotide exchange factor 3 (EPAC1) (AID 1645881);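 note: EPAC1 catalysed release of BODIPY-GDP from Rap1B seen as fluorescence loss; nearly all actives have a fitted effect of over 75% in size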
[15] = molecular target: Rap guanine nucleotide exchange factor 4 (Homo sapiens) (UniProt Q8WZA2); assay: Confirmatory qHTS for agonist of cAMP-regulated guanine nucleotide exchange factor 4 (EPAC2) (AID 1645884);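 note: nucleotide exchange releases bodipy-GDP from Rap1 and this lowers its fluorescence; nearly all actives have a fitted effect of over 65% in size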
Chain of Rap guanine nucleotide exchange factor 4 (Homo sapiens) (Q8WZA2 whole entry, looked up): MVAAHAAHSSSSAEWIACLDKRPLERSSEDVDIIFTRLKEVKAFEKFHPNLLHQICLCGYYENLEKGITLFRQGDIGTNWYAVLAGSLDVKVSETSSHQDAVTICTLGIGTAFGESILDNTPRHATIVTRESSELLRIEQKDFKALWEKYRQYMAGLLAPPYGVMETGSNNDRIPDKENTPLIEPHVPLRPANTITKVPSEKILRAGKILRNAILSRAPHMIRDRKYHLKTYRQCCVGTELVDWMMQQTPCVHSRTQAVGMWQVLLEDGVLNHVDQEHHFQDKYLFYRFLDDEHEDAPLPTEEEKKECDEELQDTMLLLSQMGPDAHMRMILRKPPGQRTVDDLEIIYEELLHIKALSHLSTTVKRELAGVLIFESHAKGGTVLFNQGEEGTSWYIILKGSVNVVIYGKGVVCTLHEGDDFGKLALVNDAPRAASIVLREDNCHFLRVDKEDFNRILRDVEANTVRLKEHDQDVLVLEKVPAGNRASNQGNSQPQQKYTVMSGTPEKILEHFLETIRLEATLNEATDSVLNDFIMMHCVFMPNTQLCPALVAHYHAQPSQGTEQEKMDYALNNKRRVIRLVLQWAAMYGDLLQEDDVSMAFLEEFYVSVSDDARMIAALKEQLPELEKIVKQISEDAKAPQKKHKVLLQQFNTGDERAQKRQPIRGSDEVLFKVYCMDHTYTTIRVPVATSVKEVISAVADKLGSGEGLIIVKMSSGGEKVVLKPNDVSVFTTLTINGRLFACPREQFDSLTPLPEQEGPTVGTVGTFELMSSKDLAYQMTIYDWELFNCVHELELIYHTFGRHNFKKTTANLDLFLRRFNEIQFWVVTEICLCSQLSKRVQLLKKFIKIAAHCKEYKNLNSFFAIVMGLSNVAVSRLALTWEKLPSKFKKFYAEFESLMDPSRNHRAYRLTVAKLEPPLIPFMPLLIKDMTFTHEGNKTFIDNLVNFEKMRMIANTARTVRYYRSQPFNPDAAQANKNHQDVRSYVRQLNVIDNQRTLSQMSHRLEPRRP

[16] = molecular target: Cytochrome P450 1A2 (Homo sapiens) (UniProt P05177); assay: p450-cyp1a2 (AID 410; calls by dose curve; note: potency is the fitted concentration of half-maximal effect)
Chain of Cytochrome P450 1A2 (Homo sapiens) (P05177 whole entry, looked up): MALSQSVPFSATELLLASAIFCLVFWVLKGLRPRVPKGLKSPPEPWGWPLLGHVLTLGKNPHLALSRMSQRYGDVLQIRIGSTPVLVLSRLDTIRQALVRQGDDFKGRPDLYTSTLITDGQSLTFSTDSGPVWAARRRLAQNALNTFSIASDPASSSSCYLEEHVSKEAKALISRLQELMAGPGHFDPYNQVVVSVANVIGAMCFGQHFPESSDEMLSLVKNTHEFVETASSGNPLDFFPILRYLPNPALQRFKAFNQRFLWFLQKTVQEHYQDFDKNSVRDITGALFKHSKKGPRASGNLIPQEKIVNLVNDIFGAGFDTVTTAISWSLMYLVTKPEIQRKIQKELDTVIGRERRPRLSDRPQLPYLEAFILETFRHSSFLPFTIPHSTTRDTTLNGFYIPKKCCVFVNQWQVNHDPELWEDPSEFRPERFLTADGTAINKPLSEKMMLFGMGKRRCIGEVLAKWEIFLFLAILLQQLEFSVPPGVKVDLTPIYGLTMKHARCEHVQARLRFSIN
Summary of the method: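 Luminescent demethylation readout: Luciferin-ME (100uM, equal to Km) turned over by 20nM CYP1A2 for 60 min at room temperature after NADPH regeneration addition, following 10 min compound preincubation. Normalization used 57 uM furafylline as full inhibition.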

[17] = molecular target: Cytochrome P450 2D6 (Homo sapiens) (UniProt P10635); assay: qHTS Assay for Inhibitors and Substrates of Cytochrome P450 2D6 (AID 891); note: potency is the fitted concentration of half-maximal effect; nearly all actives have a fitted effect of over 60% in size
Summary of the method: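 Luminescent read-out of luciferin formed by 5 nM human CYP2D6 demethylating 30 uM Luciferin-ME EGE (Km level) over 60 min at room temperature after NADPH regeneration addition. Data normalized to full inhibition by 1.43 uM quinidine.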

[18] = molecular target: Cytochrome P450 3A4 (Homo sapiens) (UniProt P08684); assay: qHTS Assay for Inhibitors and Substrates of Cytochrome P450 3A4 (AID 884); note: nearly all actives have a fitted effect of over 50% in size
Chain of Cytochrome P450 3A4 (Homo sapiens) (P08684 whole entry, looked up): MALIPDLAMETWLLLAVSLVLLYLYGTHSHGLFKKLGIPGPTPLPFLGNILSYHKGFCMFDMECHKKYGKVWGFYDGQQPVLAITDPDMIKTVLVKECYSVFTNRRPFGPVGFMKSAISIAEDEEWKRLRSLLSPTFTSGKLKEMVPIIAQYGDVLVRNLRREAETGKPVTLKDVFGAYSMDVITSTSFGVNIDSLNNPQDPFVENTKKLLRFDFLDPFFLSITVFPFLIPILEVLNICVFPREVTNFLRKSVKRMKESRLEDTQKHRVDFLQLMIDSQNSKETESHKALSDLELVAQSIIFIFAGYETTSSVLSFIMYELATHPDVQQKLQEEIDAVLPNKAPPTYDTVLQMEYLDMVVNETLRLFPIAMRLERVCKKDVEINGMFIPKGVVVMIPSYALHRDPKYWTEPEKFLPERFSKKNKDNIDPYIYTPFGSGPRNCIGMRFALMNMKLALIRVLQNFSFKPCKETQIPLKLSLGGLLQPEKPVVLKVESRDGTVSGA
Summary of the method: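 Luminescent readout of luciferin produced by CYP3A4 (20 nM) dealkylation of Luciferin-PPXE, 25 uM (its KM). NADPH-driven reaction ran 60 min at RT after 10 min compound preincubation; data scaled to 57 uM ketoconazole as 100% inhibition.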

[19] = measured here: cell count channel max response
[20] = measured here: lipid channel max response

Structure (SMILES): CCCCCCCCCCCCC/C=C/[C@@H](O)[C@H](CO)NCCCCCCCC
- activity change, negative = inhibition [1]: 15.2% [at 6.83 µM] (inactive)
- activity change, negative = inhibition [2]: -10.1% [at 3.88 µM] (inactive)

Structure (SMILES): O=C(O)/C=C1\CCCc2ccccc2C1O (stereo not drawn)
- Potency [1]: inactive
- Potency [2]: inactive

Structure (SMILES): CCOC(=O)C12CC1/C(=N\O)c1ccccc1O2 (stereo not drawn)
- Potency [1]: inactive
- Potency [2]: inactive

Structure (SMILES): CC(O)(C(=O)Nc1ccc(S(=O)(=O)c2ccccc2)cc1)C(F)(F)F (stereo not drawn)
- Potency [1]: inactive
- Potency [2]: inactive

Structure (SMILES): CC(C)c1ccc2c(c1)CC[C@H]1[C@](C)(CN)CCC[C@]21C
- Potency [1]: inactive
- Potency [2]: inactive

Structure (SMILES): COc1ccccc1C1(O)CCN(CCCn2c3ccccc3c3ccccc32)CC1
- Potency [1]: inactive
- Potency [2]: inactive

Structure (SMILES): CN(C)CCCSC(=N)N
- activity change, negative = inhibition ([3]; at 17.2 µM (top of the series)): 2.97% (inactive)
- activity change, negative = inhibition ([4]; at 17.2 µM (top of the series)): -13.3% (inactive)
- activity, negative = inhibition ([5]; at 17.2 µM (top of the series)): -1.52% (inactive)
- Potency [6]: > 20.6 µM (inactive) and > 46 µM (inactive)
- Potency [7]: > 20.6 µM (inactive) and > 46 µM (inactive)
- Potency [8]: inactive
- Potency [9]: inactive
- activity change, negative = inhibition ([10]; at 25.7 µM (top of the series)): -2.91% (inactive)
- activity change, negative = inhibition ([10]; at 57.5 µM (top of the series)): 3.5% (inactive)
- max response [10, 19]: -7.27% and -5.75%
- max response [10, 20]: -5.95% and 13.8%
- Potency [11]: inactive
- Potency [12]: inactive
- Potency [1]: inactive
- Potency [2]: inactive
- Potency [13]: inactive
- outcome [14]: inactive
- outcome [15]: inactive

Structure (SMILES): CCC(=O)NC1CCc2cccc(OC)c2C1 (stereo not drawn)
- Potency [1]: inactive
- Potency [2]: inactive

Structure (SMILES): COC(=O)/C=C/c1cc(O)ccc1O
- Potency [1]: inactive
- Potency [2]: inactive

Structure (SMILES): CCCCC/C=C\C/C=C\C/C=C\C/C=C\CCCCCC(=O)O
- activity change, negative = inhibition [1]: -5.55% [at 6.83 µM] (inactive)
- activity change, negative = inhibition [2]: 14.9% [at 3.88 µM] (inactive)

Structure (SMILES): COC(=O)C1=C(C)NC(C)=C(C(=O)NCCCN2CCC(c3ccccc3)(c3ccccc3)CC2)C1c1ccc([N+](=O)[O-])cc1 (stereo not drawn)
- Potency [1]: inactive
- Potency [2]: inactive

Structure (SMILES): CC(C)NC[C@H](O)c1ccc2ccccc2c1
- activity change, negative = inhibition ([3]; at 17.2 µM (top of the series)): 1.15% (inactive)
- Potency [16]: 10 µM (active) and 12.6 µM (active)
- activity change, negative = inhibition ([4]; at 17.2 µM (top of the series)): -18.4% (inactive)
- activity, negative = inhibition ([5]; at 17.2 µM (top of the series)): -5.4% (inactive)
- Potency [6]: > 20.6 µM (inactive) and > 46 µM (inactive)
- Potency [7]: > 20.6 µM (inactive) and > 46 µM (inactive)
- Potency [8]: inactive
- Potency [17]: 3.16 µM (active)
- activity change, negative = inhibition ([10]; at 25.7 µM (top of the series)): -2.39% (inactive)
- activity change, negative = inhibition ([10]; at 57.5 µM (top of the series)): -0.481% (inactive)
- max response [10, 19]: 2.13% and 8.48%
- max response [10, 20]: -2.74% and 9.7%
- Potency [11]: inactive
- Potency [12]: inactive
- Potency [1]: inactive
- Potency [2]: inactive

Structure (SMILES): COC(=O)[C@@H]1[C@@H]2C[C@H]3c4[nH]c5ccccc5c4CCN3C[C@@H]2CC[C@@H]1O
- activity change, negative = inhibition ([3]; at 7.69 µM (top of the series)): -0.0828% (inactive)
- activity change, negative = inhibition ([4]; at 7.69 µM (top of the series)): -0.996% (inactive)
- activity, negative = inhibition ([5]; at 7.69 µM (top of the series)): 0.353% (inactive)

Structure (SMILES): CCC(=O)N[C@@H]1Cc2ccccc2[C@@H](c2ccccc2)C1
- Potency [13]: inactive
- outcome [14]: inactive
- outcome [15]: inactive

Structure (SMILES): S=C(S)O[C@@H]1C[C@@H]2C[C@H]1[C@@H]1CCC[C@H]21
- Potency [13]: inactive
- outcome [14]: inactive
- outcome [15]: inactive

Structure (SMILES): Cc1cc([C@](C)(N)C(=O)O)ccc1P(=O)(O)O
- Potency [6]: > 46 µM (inactive)
- Potency [7]: > 46 µM (inactive)
- Potency [8]: inactive
- Potency [9]: inactive
- activity change, negative = inhibition ([10]; at 57.5 µM (top of the series)): -5.09% (inactive)
- max response [10, 19]: 16.7%
- max response [10, 20]: 13.5%
- Potency [11]: inactive
- Potency [12]: inactive
- Potency [1]: inactive
- Potency [2]: inactive

Structure (SMILES): O=C(O)c1c2ccccc2cc2ccccc12
- Potency [16]: 200 nM (active)
- Potency [8]: inactive
- Potency [18]: inactive
- activity change, negative = inhibition ([10]; at 57.5 µM (top of the series)): 8.27% (inactive)
- max response [10, 19]: 24.6%
- max response [10, 20]: 34.2%
- Potency [12]: inactive
- Potency [1]: 26.7 µM (active)
- Potency [2]: inactive
